HCV inh: qHTS Assay for Inhibitors of Hepatitis C Virus (HCV); Huh7.5.1 HCVcc-Cre infection, luciferase reporter, 44 h; Potency, µM (series often up to 41.8 µM), for the others: top-dose activity change, negative = inhibition, most hits filed as inhibitors; 340,000 tested, 3.4% active; AID 651820, 2012
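HCVcc-Cre virus at an moi near 0.5 was added right after compound to cells cultured 4 h from seeding (1,000 cells/well). Luciferase activity was determined 44 h later, 15 min after substrate addition at RT.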
RE007 growth inh: qHTS Assay for Inhibitors of the HIV-1 protein Vpr; S. pombe RE007 Vpr strain, BacTiter-Glo ATP luminescence, 24 h; Potency, µM (series often up to 92.2 µM), without a hit: top-dose activity change, negative = less growth, actives largely listed as inhibitors; 360,000 tested, 0.21% active; AID 651644, 2012; active = well fitted falling curve with a large enough effect; inconclusive = small, poorly fitted or top-dose-only effect; inactive = no such curve, though single readings can be large or run the other way; note: nearly all actives have a fitted effect of over 50% in size
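Fission yeast RE007 carrying one integrated HIV-1 vpr copy, seeded at OD 0.01 in PMG+AL medium with 23 nL pinned compound. Grown 24 h at 30 degrees; viability read by BacTiter-Glo luminescence after 5 min.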
MARV entry inh: qHTS for inhibitors of binding or entry into cells for Marburg Virus. Marburg virus pseudotyped entry inhibition, cell reporter. Potency, µM (doses to about 37.8 µM), for the others: at the top dose activity change, negative = inhibition, usual class: inhibitors. 300,000 tested, 1.8% active. AID 540276, 2011; calls by dose curve; tested in HEK293 cells
Sm TGR block: qHTS Assay for the Inhibitors of Schistosoma Mansoni Peroxiredoxins; purified TGR, DTNB reduction, TNB absorbance 405 nm; Potency, µM (highest dose often 114 µM), for inactives: at the top dose activity change, negative = inhibition, usual class: inhibitors; 360,000 tested, 3% active; note: nearly all actives have a fitted effect of over 60% in size
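TGR 20 nM + NADPH 100 uM (dispensed conc.), cpd preinc 15 min RT; start with NADPH (500 uM addition) then DTNB (15 mM addition). Kinetic TNB absorbance, 405 nm filter. Four-parameter Hill fit across titration.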
FMDV antiviral: High Throughput Screening for Foot and Mouth Disease Virus Antivirals; Potency, µM (doses to about 57.9 µM), for inactives: at the top dose activity change, negative = inhibition, most hits filed as inhibitors; AID 1159524, 2015; FMDV antiviral cell-based qHTS; 410,000 tested, 1.2% active; calls by dose curve; tested in HEK293T cells; note: read-out not given here; nearly all actives have a fitted effect of over 45% in size
LASV entry inh: qHTS for Inhibitors of binding or entry into cells for Lassa Virus. Lassa virus pseudotype entry inhibition, cell reporter. Potency, µM (series often up to 37.9 µM), inactives show at the highest dose activity change, negative = inhibition, usual class: inhibitors. 300,000 tested, 1.2% active. AID 540256, 2011; calls by dose curve; tested in HEK293 cells; note: nearly all actives have a fitted effect of over 50% in size
The depositor's hits bear a star; u = inconclusive; x = no result given; [ ] = another dose, or the depositor's remark. This is a sample that favours compounds with a hit; in the whole collection about 7.2% have one here. Unless noted, calls come from the whole dose curve; as a rule, active = well fitted curve in the direction sought with a large enough effect; inconclusive = small, poorly fitted or top-dose-only effect, or another doubt; inactive = no such curve, though single readings can be large; an effect the other way counts as inactive or inconclusive. % is set by controls: 0 for no effect and ±100 for the full control effect; potency is the fitted concentration of half-maximal effect.

SMILES	HCV inh	RE007 growth inh	MARV entry inh	Sm TGR block	FMDV antiviral	LASV entry inh
CN(C)c1ccc(C2C=C(c3ccccc3)Nc3nnnn32)cc1 (stereo unspecified)	x	x	u	1%	21%	1%[46.1 µM]
Cc1ccc(S(=O)(=O)c2nc(-c3ccccc3F)oc2N2CC(C)OC(C)C2)cc1 (stereo unspecified)	u	10%	-17%	20µM*	27%	16µM*
O=C1CCC(C(=O)N(CCO)Cc2ccccc2)CN1CCc1cccc(F)c1 (stereo unspecified)	x	15%	x	x	-12%	x
CC(=O)O[C@H]1C(=O)[C@@]2(C)[C@H]([C@H](OC(=O)c3ccccc3)[C@]3(O)C[C@H](OC(=O)[C@H](O)C(NC(=O)c4ccccc4)c4ccccc4)C(C)=C1C3(C)C)[C@]1(OC(C)=O)CO[C@@H]1C[C@@H]2O (stereo partly specified)	u	-7%	x	0%	-29%	x
O=C1c2[nH]nc(-c3ccccc3O)c2C(c2ccc(F)cc2)N1Cc1ccco1 (stereo unspecified)	-1%	4%	u	0%	u	8.2µM*
CCOC(=O)COc1ccc(/C=C2\C(=O)NC(=S)N(c3ccc(OC)cc3)C2=O)cc1OC	8%	9%	x	14µM*	-21%	x
Cc1sc2ncnc(NCCc3ccc(S(N)(=O)=O)cc3)c2c1C	1µM*	9%	u	4%	11µM*	u
CS(=O)(=O)c1ccc(-c2csc(C(O)c3cccc(Cl)c3)n2)cc1 (stereo unspecified)	x	28%	x	x	0%	x
CC(=O)c1ccc(NC(=O)Cn2cnc3nc4c(cc3c2=O)CC(C)CC4)cc1 (stereo unspecified)	x	x	x	7%	-11%	14%[46.1 µM]
CCOC(=O)C1CCN(C(=O)c2ccc3c(c2)NC(=O)/C(=C\c2cccc(C)c2)S3)CC1	11µM*	5%	x	5%	-14%	x
Cc1cn2cc(CNC(=O)CN3Cc4ccccc4OC(c4ccccc4F)C3)nc2s1 (stereo unspecified)	x	x	x	x	4%	x
N[C@@H](Cc1ccc(N(CCCl)CCCl)cc1)C(=O)O	u	6%[18.4 µM]	5.8µM*	14µM*	-20%	x
O=C(Nc1cccnc1)c1ccc(-c2cc(Cl)ccc2Cl)o1	11µM*	-17%	-26%[46.1 µM]	x	3%	-7%
CCCn1nc(NC(=O)COC)c2cc3cccc(C)c3nc21	11µM*	x	x	5%	-21%	x
COc1ccc(CNC(=O)c2ccc3c(c2)N(Cc2ccccc2)CCS3)cc1	x	x	u	-2%	9%	4.5µM*
COc1ccc2[nH]c(C)c(CCNS(=O)(=O)c3cc(F)ccc3OC)c2c1	x	x	u	-4%	29%	4%[46.1 µM]
Cc1ccc(Cn2cc(C=O)c3ccccc32)cc1	-11%	28%	1.4µM*	2%	-28%	u
O=c1[nH]c(=O)n(C2OC(CO)C(O)C2O)cc1F (stereo unspecified)	u	u	u	x	5%	2µM*
O=C(O)c1ccc(COc2ccc3ccccc3c2)o1	18%	-4%	x	u	-7%	x
O=C(C[n+]1ccccc1)Nc1c(Cl)cc(Cl)cc1Cl	6%	-13%	14%[46.1 µM]	8.9µM*	-9%	1%[46.1 µM]
ClCCN(CCCl)c1ccc(-n2cnc3c(Cl)ncnc32)cc1	13µM*	9%	u	x	u	u
COc1ccccc1Cc1nc2ccccc2nc1SCC(=O)NCc1ccc(F)cc1	x	x	x	0%	9%	5%[46.1 µM]
OCCN1CCN(CC/C=C2/c3ccccc3Sc3ccc(C(F)(F)F)cc32)CC1	0.89µM*	1%[18.4 µM]	8.9µM*	u	-23%	5.8µM*
Oc1ccc2ccccc2c1-c1sc(Nc2ccccc2)n[n+]1-c1ccc(F)cc1	-8%	-19%	x	0%	-7%	x
C[C@@H]1[C@@H](c2ccccc2)Oc2c(Cl)cccc2S(=O)(=O)N1Cc1cccc(F)c1	x	x	x	x	x	-1%[46.1 µM]
SMILES	HCV inh	RE007 growth inh	MARV entry inh	Sm TGR block	FMDV antiviral	LASV entry inh
COc1ccc(S(=O)(=O)NCC(c2ccco2)N2CCOCC2)cc1OC (stereo unspecified)	x	x	x	-1%	8%	15%[46.1 µM]
c1ccc(CNc2nc(-c3cccs3)nc3ccccc23)cc1	u	3%	7%	-7%	u	4%
Fc1ccc(NCc2nnc3n2CCCCC3)cc1Cl	x	x	x	3%	-19%	-22%[46.1 µM]
CN1CCN(CCCN2c3ccccc3Sc3ccc(Cl)cc32)CC1	u	4%	10µM*	1%	u	9.2µM*
CCOC(=O)C1=C(C)NC(=O)NC1c1ccc2c(c1)OCO2 (stereo unspecified)	-2%	-4%	7%[46.1 µM]	6%	-20%	5%
CCCCCCCCOC(=O)c1ccc(N)cc1	-6%	28µM*	-15%	-2%	1%	-3%
COc1ccc(-c2nc3cc(NC(=O)Cc4ccc(Cl)cc4)ccc3o2)cc1OC	x	x	x	-1%	-20%	u
CN(C(=O)/C=C/c1ccc([N+](=O)[O-])s1)c1ccccc1	22µM*	-26%	x	11µM*	u	x
CCOCCn1c(=NC(=O)c2ccc(S(=O)(=O)N3CCOCC3)cc2)sc2cc(S(N)(=O)=O)ccc21	22µM*	-8%	0%[46.1 µM]	-15%	-24%	17%[46.1 µM]
COc1ccc(CC(=O)Nc2cccc(-c3ccc4nncn4n3)c2)cc1OC	u	-12%	u	-5%	18µM*	u
CCOc1ccc(CCNC(=O)c2ccc(C)c(-n3c(C)nc4cccnc43)c2)cc1OCC	x	x	x	-2%	-8%	-3%[46.1 µM]
Cc1ccc(S(=O)(=O)N(CC(=O)N2CCC(C)CC2)c2ccccc2)cc1	19%	10%	-20%[46.1 µM]	-31%	33%	-19%
N[C@H](CS)C(=O)O	x	x	x	x	-5%	x
COC(=O)[C@@H]1CC[C@H](C)[C@@H](c2ccc(C)cc2)N1C(=O)c1ccc(C=NO[C@@H](C)c2cn([C@H](CO)Cc3ccccc3)nn2)cc1	x	x	5%[14.2 µM]	x	x	-7%[14.3 µM]
COc1cccc(-c2cn3nc4c(nc3n2)CCCC4)c1	-5%	u	u	u	-85%	u
COc1ccc(-c2c3c(=O)n(C)c(=O)n(C)c3cn2Cc2cccnc2)cc1	-6%	-17%	19%	u	12%	22%
O=C(Nc1ccccc1)c1cccc(N2C(=O)C3C4C=CC(C5CC45)C3C2=O)c1 (stereo unspecified)	u	15%	u	3%	-23%	u
CCCN(CCC)C1=CC(=[N+]2CCCC2)CC(C)(C)C1	u	5%	u	1%	u	10µM*
CC(C)C(NS(C)(=O)=O)c1nnc2n1CCN(Cc1cccc3ncccc13)CC2 (stereo unspecified)	x	x	x	x	-8%	x
Cc1c(Cl)ccc2c1NC(=O)[C@]21N[C@@H](CCC(N)=O)[C@H]2C(=O)N(c3ccc(F)cc3)C(=O)[C@H]21	3%	-9%	-7%[46.1 µM]	13µM*	-1%	3%
COc1ccc(N2CSC3=C(C#N)C(c4cc(OC)ccc4OC)CC(=O)N3C2)c(OC)c1 (stereo unspecified)	u	-11%	4%	u	-21%	x
